Test results published in PubChem BioAssay.
Active and inactive are the calls of the source. Unless noted, no rule for the calls is given here.

Experiments:
[1] = blood-stage malaria parasite viability loss – strain 3D7, DAPI fluorescence, 100 nL, primary screen (AID 1184);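 also: parasites grown inside human red blood cells in medium with human serum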; conditions: P. falciparum 3D7 growth, 3 d, higher = more signal
[2] = target: Homeobox protein Hox-A13 (Mus musculus) (UniProt Q62424); assay: disruptors of Hoxa13 oligonucleotide interaction – biochemical, fluorescence polarization, labeled oligonucleotide, primary screen (AID 1185); conditions: Hoxa13:DNA binding, 15 min, higher = more signal, called active from +8 up or from −8 down
[3] = blockers of DNA damage checkpoint Chk1 activation – imaging, HeLa, hydroxyurea, phospho-Chk1 antibody, percent positive cells, primary screen (AID 1186); conditions: hydroxyurea-induced phospho-Chk1 immunofluorescence imaging, higher = more signal
[4] = blockers of DNA damage checkpoint Chk1 activation – imaging, HeLa, hydroxyurea, phospho-Chk1 nuclear intensity, primary screen (AID 1187); conditions: hydroxyurea-induced phospho-Chk1 immunofluorescence imaging, higher = more signal; also: test concentration not given here

Homeobox protein Hox-A13 (Mus musculus), sequence (Q62424 whole entry, looked up): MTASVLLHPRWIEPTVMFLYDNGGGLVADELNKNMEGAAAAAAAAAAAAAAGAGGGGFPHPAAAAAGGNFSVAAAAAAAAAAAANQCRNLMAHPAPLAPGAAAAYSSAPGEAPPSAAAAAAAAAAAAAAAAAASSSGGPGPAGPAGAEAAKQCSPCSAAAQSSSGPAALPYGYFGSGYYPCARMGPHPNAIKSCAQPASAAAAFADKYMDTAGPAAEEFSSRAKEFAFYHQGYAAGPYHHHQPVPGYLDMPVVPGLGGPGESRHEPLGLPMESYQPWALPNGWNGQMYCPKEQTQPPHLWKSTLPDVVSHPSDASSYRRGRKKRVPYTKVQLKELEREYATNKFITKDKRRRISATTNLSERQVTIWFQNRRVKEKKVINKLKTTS

SMILES	z-score [1]	z-score [2]	z-score [3]	z-score [4]
O=C1c2ccccc2[C@@]2(Cc3ccccc3N(CC(F)(F)F)C2=O)[C@H](c2ccc(CO)cc2)N1Cc1ccccc1C(F)(F)F	0.226	-0.0255 (inactive)	-0.563 (inactive)	-0.816 (inactive)
O=C(NCC(F)(F)F)[C@@H]1c2ccccc2C(=O)N(C2Cc3ccccc3C2)[C@H]1c1ccc(CO)cc1	0.824	-1.6 (inactive)	-0.606 (inactive)	-0.842 (inactive)
C[N+](C)(C)CCCCNC(=O)[C@@H]1C[C@@H]2C(=O)NCC(=O)N2[C@@H]1c1cccc(OCCO)c1	-0.664	-1.4 (inactive)	0.469 (inactive)	1.31 (inactive)
C=C(C1=CCN(S(=O)(=O)c2ccc(C)cc2)C1)[C@@H](OC(C)=O)[C@@H]1CCCN1S(=O)(=O)c1ccccc1[N+](=O)[O-]	-2.68	-3.62 (inactive)	-0.353 (inactive)	0.0039 (inactive)
COC(=O)c1c(CC[C@@H](CO)NC(=O)Nc2ccc(OC)cc2)oc(C(=O)Cc2ccccc2)c1C(=O)OC	-0.83	-4.5 (inactive)	0.0211 (inactive)	0.406 (inactive)
C=CCN1C(=O)[C@@]2(O[C@@H](CCO)[C@H]([Si](C)(C)c3ccc(OC)cc3)[C@H]2C)c2cc(N(C=O)c3ccccc3)ccc21	-2.56	-3.62 (inactive)	-1.21 (inactive)	-0.407 (inactive)
CC(C)(C)OC(=O)CC[C@@]12N=C(c3ccc(OCCCO)cc3)O[C@@H]1c1ccccc1N(Cc1ccccc1)C2=O	-2.19	-1.44 (inactive)	-0.501 (inactive)	-0.284 (inactive)
Cc1ccc(S[C@]2(C(=O)NCC(C)C)CC(=O)N(C(C)C)[C@@H]2c2ccc(CO)cc2)cc1	-1.79	1.8 (inactive)	-0.273 (inactive)	-0.0385 (inactive)
COc1ccc(/C=C/C(=O)c2cccc(OCC(=O)OC(C)(C)C)c2)cc1	-0.732	-3.31 (inactive)	-0.0499 (inactive)	0.373 (inactive)
C=CCNC(=O)[C@H]1[C@@H]2C(=O)O[C@@H](c3ccccc3)[C@@H](c3ccccc3)N2[C@@H](c2ccc(OCCO)cc2)[C@]12C(=O)Nc1ccc(C#CCCO)cc12	-0.739	-3.71 (inactive)	-0.229 (inactive)	-0.205 (inactive)
C=C(/C(=C/C[C@H](OC(C)=O)c1cccc(OCCO)c1)c1cc(C(=O)OC)ccc1OC)C(C)C	-1.79	-4.34 (inactive)	0.209 (inactive)	0.641 (inactive)
C=C(COC)/C(=C/C[C@H](OC(C)=O)c1ccc(CO)o1)c1cnc2ccccc2c1	-0.649	-4.41 (inactive)	-0.595 (inactive)	-0.669 (inactive)
NC(=O)NCC#Cc1ccc2c(c1)[C@]1(C(=O)N2)[C@H](c2ccc(OCCO)cc2)N2[C@H](c3ccccc3)[C@H](c3ccccc3)OC(=O)[C@H]2[C@@H]1C(=O)Nc1nc2ccccc2s1	-0.745	0.706 (inactive)	0.0953 (inactive)	0.219 (inactive)
CC(C)C[C@@H]1NC(=O)[C@@H]2C[C@H](C(=O)NCCCCCNC(=O)CS)[C@H](c3cccc(OCCO)c3)N2C1=O	-0.37	-2.89 (inactive)	0.611 (inactive)	0.419 (inactive)
Cc1ccc(S[C@]2(C(=O)NCCN3CCOCC3)CC(=O)N(Cc3cc(C(F)(F)F)cc(C(F)(F)F)c3)[C@@H]2c2ccc(CO)cc2)cc1	-0.578	-1.78 (inactive)	-0.999 (inactive)	-2.03 (inactive)
C=CC[C@]1(C(=O)N(C)C)N=C(c2ccc(OCCCO)cc2)O[C@H]1c1ccccc1CN=[N+]=[N-]	-2.49	-4.33 (inactive)	-0.0783 (inactive)	0.347 (inactive)
Cc1ccc(S[C@]2(C(=O)NC3CC3)CC(=O)N(Cc3ccccc3C(F)(F)F)[C@@H]2c2ccc(CO)cc2I)cc1	-0.215	-1 (inactive)	0.104 (inactive)	0.576 (inactive)
COCCOC(=O)N1C(=O)[C@@]2(c3ccccc31)[C@H](C(=O)Nc1nc3ccccc3s1)[C@H]1C(=O)O[C@H](c3ccccc3)[C@H](c3ccccc3)N1[C@@H]2c1ccc(O)cc1	0.112	0.895 (inactive)	-0.2 (inactive)	0.3 (inactive)
COCCCN1C(=O)[C@@]2(Cc3ccccc31)c1ccccc1C(=O)N(Cc1ccccc1Cl)[C@H]2c1ccc(CO)cc1	-0.7	-0.759 (inactive)	-0.83 (inactive)	-0.981 (inactive)
COCCCNC(=O)[C@@]1(Cc2ccccc2)N=C(c2ccc(OCCCO)cc2)O[C@H]1c1ccccc1N=[N+]=[N-]	-2.43	-3.11 (inactive)	-0.362 (inactive)	-0.373 (inactive)
